High-throughput results from PubChem BioAssay.
FLuc counter = inhibits or activates purified firefly luciferase, miR-21 counter-screen; purified FLuc, Km substrates, luminescence inhibition; Potency, µM (titrated, usually from 57.5 µM), without a hit: at the highest dose activity change, negative = inhibition, most hits filed as inhibitors; actives 6.9% (n = 360,000); AID 588342;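 further: plate controls were vehicle for no effect and reference inhibitor for full effect; nearly all actives have a fitted effect of over 55% in size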
Target sequence (P08659 whole entry, looked up): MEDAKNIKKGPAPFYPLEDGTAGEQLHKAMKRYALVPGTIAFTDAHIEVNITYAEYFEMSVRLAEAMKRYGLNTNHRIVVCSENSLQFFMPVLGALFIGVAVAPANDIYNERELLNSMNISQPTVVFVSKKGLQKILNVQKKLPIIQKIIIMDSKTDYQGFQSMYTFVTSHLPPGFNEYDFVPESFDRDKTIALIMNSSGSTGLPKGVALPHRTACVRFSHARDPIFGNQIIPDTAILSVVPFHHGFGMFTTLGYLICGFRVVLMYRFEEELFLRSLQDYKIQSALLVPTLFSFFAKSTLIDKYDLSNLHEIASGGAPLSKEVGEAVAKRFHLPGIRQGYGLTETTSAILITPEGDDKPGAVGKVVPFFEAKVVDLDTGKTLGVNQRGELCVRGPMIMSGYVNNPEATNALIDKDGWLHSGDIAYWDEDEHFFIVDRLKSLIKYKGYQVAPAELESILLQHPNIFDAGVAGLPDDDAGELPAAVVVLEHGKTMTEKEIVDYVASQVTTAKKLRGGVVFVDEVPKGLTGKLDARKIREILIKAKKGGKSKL
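Biochemical qHTS of compounds, final roughly 60 µM downward over six points, against 10 nM purified firefly luciferase using Km concentrations of substrates (10 uM D-luciferin, 10 uM ATP) in Tris acetate pH 7.5 buffer; luminescence output.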
Rab9 prom act = Rab9 promoter activation. Huh7 Rab9 promoter-luciferase reporter, luminescence, 24 h. Potency, µM (doses to about 9.22 µM), without a hit: top-dose activation, negative = inhibition, actives largely listed as activators. actives 2.8% (n = 320,000); further: % of control where 0% means no effect; nearly all actives have a fitted effect of over 60% in size
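Promoter activation is measured as luciferase luminescence in Huh7 cells stably transfected with a Rab9 promoter–luciferase construct, following 24 h compound exposure at 37 °C and 10 min reagent incubation at ambient temperature.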
Luc counter = counter-screen: inhibitors of Kinase-Glo firefly luciferase; Q27757; Kinase-Glo luciferase, ATP luminescence, 8 min; Potency, µM (series often up to 38.3 µM), for inactives: top-dose activity change, negative = inhibition, hits mostly inhibitors; actives 0.28% (n = 200,000); further: on the % scale 0 is the no-effect control and ±100 the full control effect; nearly all actives have a fitted effect of over 60% in size
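Recombinant Kinase-Glo luciferase, 10 uM ATP (linear range), luciferin; imidazole pH 7.2 / KCl / MgCl2 / Tween / BSA buffer; 8 min RT; luminescence.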
ELG1 genotox = induces genotoxicity in HEK293T cells with luciferase-tagged ELG1; HEK293T ELG1-luciferase reporter, luminescence, 16 h; Potency, µM (series often up to 46 µM), for inactives: at the top dose activity change, positive = activation, most hits filed as activators; actives 1.3% (n = 330,000); further: % of control where 0% means no effect; nearly all actives have a fitted effect of over 60% in size
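Cells (2,000/well) expressing the ELG1-luciferase fusion are dosed by pin tool and kept 16 hr at 37 °C, 5% CO2. Signal comes from ONE-Glo luciferase reagent after 30 min at room temperature.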
SMN2 splice up = SMN2 splice variant enhancement. HEK293 SMN2-luciferase splicing reporter, luminescence, 30-36 h. Potency, µM (doses to about 46.1 µM), for inactives: at the highest dose activity change, positive = activation, hits mostly activators. actives 2.8% (n = 210,000); further: % of control where 0% means no effect; nearly all actives have a fitted effect of over 55% in size
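HEK293 cells carry an SMN2 minigene-luciferase reporter in which exon 7 inclusion puts luciferase in frame. Cells were seeded at 2000 cells/well, attached for 10-12 hours, then exposed to compounds for 30-36 hours at 37C before ONE-Glo luminescence.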
NPC1 prom act = activates the NPC1 promoter | Huh7 NPC1 promoter luciferase reporter, 24 h | Potency, µM (top dose mostly 9.22 µM), inactives show at the highest dose activation, most hits filed as activators | actives 2.4% (n = 320,000); further: % of control where 0% means no effect; nearly all actives have a fitted effect of over 60% in size
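Stably transfected Huh7 (NPC1 promoter→luciferase), 1500 cells/well in Opti-MEM + 10% FBS, 2 h settle, then compound 24 h at 37 °C. Luminescence after 10 min with Amplite reagent.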
Numbers without * were called inactive; ? = inconclusive; nt = no result given; [ ] = another dose, or the depositor's remark. The list is not random: actives were taken first. Their share in the collection is about 7.4%. The call rests on the fitted dose curve; in most records, active means well fitted curve in the direction sought with a large enough effect; inconclusive means small, poorly fitted or top-dose-only effect, or another doubt; inactive means no such curve, though single readings can be large; an effect the other way counts as inactive or inconclusive. Potency means the concentration at half of the fitted maximal effect.

SMILES	FLuc counter	Rab9 prom act	Luc counter	ELG1 genotox	SMN2 splice up	NPC1 prom act
Cc1cc(C)nc(Nc2n[nH]c(COc3ccccc3)n2)n1	3%	?	-3%	0%	-14%	?
Cc1cn2c(=O)cc(COc3cccc(NC(=O)c4ccc(C(C)(C)C)cc4)c3)nc2s1	1.2µM*	nt	nt	nt	9%	nt
O=C(/C=C\C=C/c1ccc2c(c1)OCO2)N1CCCCC1	nt	nt	-8%[17.1 µM]	nt	?	nt
CCOC(=O)c1oc2ccc(CNCCO)c(Cl)c2c1C	17µM*	28%	-3%	?	24%	24%
Cc1ccc(-c2cc(C(=O)NN3CCOCC3)c3cc(Br)ccc3n2)o1	?	-5%	-2%	-6%	10%	-4%
CCOC(=O)CN1C(=O)S/C(=C/c2cc(C)n(-c3ccccn3)c2C)C1=O	6µM*	4µM*	0%	17%	-6%	?
CC(C)C[C@H](NC(=O)N1CC(=O)Nc2ccccc21)C(=O)N1CCC(C(=O)O)CC1	2%	0%	nt	-1%	nt	-1%
Cc1ccc(-n2nc3ccc(NC(=O)C(C)C)cc3n2)cc1	0.95µM*	0.35µM*	3%	1.2µM*	2.2µM*	0.35µM*
CCN(CC)S(=O)(=O)c1ccc(C)c(NC(=O)/C=C/c2cccs2)c1	?	-1%	-2%	-4%	-32%	0%
N/C(=N\OC(=O)CCCOc1ccc(Cl)cc1Cl)c1ccncc1	?	-5%	0%	0%	7%	-5%
N#C/C(=C\c1ccc(OCc2ccc(C(=O)O)cc2)cc1)C(=O)N1CCOCC1	17µM*	2.8µM*	4%	?	1.6µM*	?
CCN(C(=O)CSc1nc(-c2ccc(C(C)C)cc2)no1)c1ccccc1	9.5µM*	nt	nt	nt	nt	nt
Cn1c(=O)c2c(SCC(=O)N3CCOCC3)nc(-c3ccccc3Cl)nc2n(C)c1=O	3%	-1%	nt	-6%	nt	1%
Cn1cc(CNC(=O)c2ccc3nc(Cc4ccccc4F)oc3c2)cn1	24µM*	?	nt	?	nt	2.8µM*
COc1ccc(C(=O)Nc2ccc(N3CCN(C)CC3)cc2)cc1OC	17µM*	?	nt	?	nt	?
CC1Cc2ccccc2N1S(=O)(=O)c1cccc(C(=O)N2CCN(c3ncccn3)CC2)c1 (stereo not drawn)	2%	25%	-1%	-14%	0.56µM*	-11%
CCNC(=S)NNC(=O)c1cc(C)nc2ccccc12	-14%	-8%	5%	-1%	16%	-3%
CC1(C)Cc2c(cnn2-c2ccccc2)C(NC(=O)CCN2CCCC2=O)C1 (stereo not drawn)	4%	0%	nt	-2%	nt	0%
CN(C)S(=O)(=O)c1cccc(NC(=O)c2n[nH]c(=O)c3ccccc23)c1	-12%	-4%	-2%	-5%	-2%	-1%
Cc1ccccc1OCCn1cnc2cc([N+](=O)[O-])ccc2c1=O	2%	-3%	2%	-6%	-46%	-2%
Cc1cc(C)n(-c2nc(C)c(C)c(=O)n2CC(=O)Nc2cccc([N+](=O)[O-])c2)n1	-11%	nt	nt	nt	nt	nt
COc1ccc(-n2c(-c3ccc(F)cc3)cnc2SCC(=O)NCc2ccco2)cc1	24µM*	14%	-5%	?	6%	0%
CSc1ccccc1C(=O)Nc1ccc2c(c1)OCCO2	?	nt	-13%	nt	5%	nt
COc1ccc(C=C2C(=O)c3ccccc3C2=O)cc1O	3.4µM*	-2%	7.9µM*	-2%	20%	0%
CC1(C(=O)Nc2nc3ccccc3s2)CC1(Br)Br (stereo not drawn)	21µM*	?	nt	?	nt	?
SMILES	FLuc counter	Rab9 prom act	Luc counter	ELG1 genotox	SMN2 splice up	NPC1 prom act
COc1cccc(/C=N/n2c(=S)n(C)c3ccccc32)c1OC	11µM*	-5%	-1%	3%	-25%	-3%
COc1ccccc1-c1noc(CCC(=O)Nc2cc(C(F)(F)F)ccc2Cl)n1	19µM*	8%	-1%	-16%	-38%	1%
CCn1c(SCC(=O)N/N=C/C(C)=C\c2ccco2)nnc1-c1ccccc1	13µM*	1%	2%	1%	-9%	-1%
COc1cccc2c(N/N=C/c3ccccc3)cc(C)nc12	2%	-5%	nt	-1%	nt	0%
COc1ccnc2c1c(=O)n(Cc1ccc(Cl)cc1Cl)c(=O)n2C	6%	-1%	nt	1%	nt	2%
O=C(CCS(=O)(=O)c1ccccc1)N1CCN(c2ccccc2)CC1	12µM*	1.6µM*	nt	?	nt	2.8µM*
COc1ccc(OC)c(N/C=C/C(=O)c2ccccc2)c1	0.067µM*	?	nt	?	nt	?
C=C(C)CSc1nc2ccccc2[nH]1	?	20%	-14%	7%	?	-3%
CC(=N\NC(=O)c1ccccc1)/C(=N/O)C(=O)Nc1ccccc1	-1%	1%	nt	12%	nt	-6%
CC(=O)OCc1cnc(C)c2oc(=O)c(C(=O)Nc3ccc(F)cc3C)cc12	-18%	nt	nt	nt	nt	nt
CCn1c(SCC(=O)Nc2ccccc2)nc2c([nH]c3ccccc32)c1=O	-1%	nt	nt	nt	nt	nt
Cc1ccc(NC(=O)NC2CC(=O)N(c3ccc4c(c3)OCCO4)C2)cc1F (stereo not drawn)	-11%	1%	nt	-12%	nt	-4%
Cn1ncc2c(Nc3ccc4ccccc4c3)ncnc21	11µM*	3.2µM*	nt	?	nt	?
COc1ccc(S(=O)(=O)NCC2CCCN(C(=O)CCC(F)(F)F)C2)cc1 (stereo not drawn)	1%	0%	nt	1%	nt	0%
Cc1cnc(C(=O)Nc2ccccc2F)cn1	24µM*	18%[1.84 µM]	?	16µM*	?	3.5µM*
Cn1cccc1/C=C1\SC(=O)N(c2ccc(O)cc2)C1=O	?	?	-2%	?	13µM*	?
Cc1ccc(/C=C/C(=O)c2ccccc2O)cc1	1.2µM*	20%	nt	?	nt	18%
O=C(O)c1cccc(-n2cc(-c3cccc(C(F)(F)F)c3)cn2)c1	1.2µM*	0.35µM*	nt	?	nt	0.32µM*
Cc1c(C(=O)NC(=S)NCC(C)C)oc2ccccc12	3µM*	?	-2%	?	13µM*	2.8µM*
Cc1ccccc1C(=O)Nc1nnc(-c2ccco2)s1	1.5µM*	0.32µM*	-10%	1.5µM*	2µM*	0.56µM*
CCCC/C(O)=N\S(=O)(=O)c1ccc(N=NN(C)C)cc1	-1%	-2%	0%	-3%	-4%	-4%
Cc1c(NC(=O)COC(=O)C2=COCCO2)cccc1[N+](=O)[O-]	4%	-2%	nt	-2%	nt	2%
CCN(CC)C(=O)c1sc(NC(=O)c2ccc3c(c2)OCO3)c(C(N)=O)c1C	19µM*	?	nt	5%	nt	?
Cc1[nH]n(-c2ccccc2)c(=O)c1C=NCc1ccco1	9.5µM*	1.8µM*	0%	16µM*	11µM*	3.5µM*
CCc1cc2c(=O)[nH]c(-c3ccccn3)nc2s1	6µM*	?	-5%	?	10µM*	4.5µM*
